Gli-Sufu antag – Gli-Sufu pathway antagonists, primary screen, luciferase luminescence, Sufu-KO-LIGHT cells, uHTS; Sufu-KO-LIGHT fibroblasts, Gli luciferase reporter luminescence; inhibition, % at 5 µM; actives 0.74% (n = 340,000); AID 588413, 2011;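 active = inhibition above about 55%, limit read from the data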;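 also: 0% = DMSO-treated cells and 100% = wells with medium but no cells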
Shn3 inh set2 – reduction of Shn3 3'UTR firefly luciferase signal, primary screen, Schnurri-3 inhibitor project, cell-based, Clone20 osteoblasts, set 2; Clone20 osteoblast Shn3 3'UTR firefly luciferase, 24 h; AID 588674, 2011; inhibition, % at 12.5 µM; actives 0.52% (n = 360,000);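 active = mean inhibition of at least 75% with every replicate also reaching 75%; inconclusive = mean inhibition at least 75% but some replicate below; inactive = mean inhibition below 75%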;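 also: 0% = median of neutral control wells and 100% = pilot-screen positive control compound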
697 NFkB inh – inhibitors of PMA/ionomycin-induced NF-kB reporter, 697 cells, primary screen, B-cell NF-kB inhibitor project, cell-based, luminescence, uHTS; 697 B-cell NF-kB luciferase reporter, 16 h; inhibition, % at 4 µM; actives 0.33% (n = 330,000); in the data active = inhibition above about 35%
aSyn UTR inh – MLPCN primary screen, SNCA 5' untranslated region; alpha-synuclein 5'UTR reporter, inhibitor activity; inhibition, % (tested at 7.5 µM); actives 0.82% (n = 300,000); in the data active = inhibition above about 60%; inconclusive = no clear call, values can overlap the other calls;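 also: H4 neuroglioblastoma cells stably carrying SNCA 5'UTR luciferase fusion; 0% = DMSO wells and 100% = positive control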
TAG inh – inhibitors of triacylglycerol accumulation, primary screen, cell-based, uHTS, fluorescence, H9c2. H9c2 cells, Nile Red lipid (TAG) fluorescence; cells loaded with 200 µM oleic acid. inhibition, % at 12.5 µM. actives 0.66% (n = 230,000). AID 651582, 2012;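 active = pattern-corrected inhibition of lipid staining of at least 50% with the nuclear-stain viability signal not falling by more than 50%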;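 also: 0% = DMSO wells and 100% = triacsin C control wells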
Jurkat NFkB inh – inhibitors of induced NF-kB luciferase reporter, primary screen, TCR NF-kB activation inhibitor project, cell-based, luminescence, uHTS. Jurkat, PMA/ionomycin-induced NF-kB luciferase reporter. inhibition, % at 4 µM. AID 435003, 2010. actives 0.53% (n = 330,000); in the data active = inhibition above about 50%
Active calls of the source: *; ? = inconclusive; · = not tested or not shown. Compounds with a hit are over-represented: about 2.3% of the library has one in this group of screens.

SMILES	Gli-Sufu antag	Shn3 inh set2	697 NFkB inh	aSyn UTR inh	TAG inh	Jurkat NFkB inh
Cn1c(-c2ccccc2[N+](=O)[O-])[n+](C)c2ccccc21	4	10	-5	16	-3	23
COc1ccc(CC/C(C)=N\NC(N)=O)cc1	-5	-21	2	-2	·	-6
Cc1nc(SCC(=O)N(CC(C)C)C2CCS(=O)(=O)C2)c(C#N)c(C)c1C (stereo not drawn)	6	2	7	·	8	-1
C=C(C(=O)c1ccccc1)C(CC(=O)c1ccccc1)c1ccccc1 (stereo not drawn)	23	89*	-49	37	·	14
COc1ccc(/C=C2/SC(=S)N(CCC(=O)Nc3cccnc3)C2=O)cc1OC	·	-22	·	·	-20	·
COc1ccc(N=Nc2n(C)c3ccccc3[n+]2C)cc1	·	·	·	103*	·	·
O=C(Nc1nnc(C2CC2)o1)c1ccc(S(=O)(=O)N2CCCc3ccccc32)cc1	-2	78	-32	63*	-2	0
O=[N+]([O-])c1cccc(NC(=S)Nc2nc(-c3ccc(Cl)cc3Cl)cs2)c1	·	·	·	73*	·	·
Cc1ccccc1C(=O)N/N=C/c1ccc([N+](=O)[O-])s1	40	-3	22	93*	·	19
CCN(CC)CCCNC(=O)c1cc2c(-c3ccc(Cl)cc3)nn(C)c2s1	2	-1	-18	-39	17	-27
N#Cc1cc2c(nc1SCC1COc3ccccc3O1)CCC2 (stereo not drawn)	9	-30	-34	-59	·	-18
CCOC(=O)C1C(=O)C=C(c2ccc(C)cc2)CC1c1ccc([N+](=O)[O-])cc1 (stereo not drawn)	17	2	·	·	·	·
CCN(CC)CCC(c1cc(OC)c(OC)c(OC)c1)c1c(OC)cc(OC)c2c(C)cc(=O)oc12 (stereo not drawn)	10	12	-5	-38	17	16
O=C(N/N=C/c1ccc([N+](=O)[O-])o1)c1ccc2c(c1)OCO2	43	24	-14	94*	·	8
CCOC(=O)c1sc(NC(=O)C2CC2)cc1C	-4	6	3	-19	6	0
O=S1(=O)CCOC[C@H](CC2CCCCC2)N1Cc1cccc(Cl)c1	0	10	-8	34	-4	11
NC(=O)CSc1nnc(-c2ccccn2)n1Cc1ccco1	2	4	-14	14	8	-9
CC[C@H](C)[C@H]1O[C@]2(CC[C@@H]1C)C[C@@H]1C[C@@H](CC=C(C)[C@@H](O[C@H]3C[C@H](OC)[C@@H](O[C@H]4C[C@H](OC)[C@@H](O)[C@H](C)O4)[C@H](C)O3)[C@@H](C)C=CC=C3CO[C@@H]4[C@H](O)C(C)=C[C@@H](C(=O)O1)[C@]34O)O2	4	97*	0	·	133	15
O=C(O)CCSCC(=O)Nc1c(C(=O)C2CC2)oc2ccccc12	1	-26	7	11	9	0
O=C(c1cc([N+](=O)[O-])ccc1Cl)N1CCc2ccccc21	-14	5	-22	23	·	2
CCN1CCN(S(=O)(=O)c2ccc(-c3cc(C)no3)s2)CC1	2	-11	16	-4	·	4
COC(=O)C[C@](O)(CCCC(C)(C)O)C(=O)O[C@@H]1C(OC)=C[C@]23CCCN2CCc2cc4c(cc2[C@H]13)OCO4	·	·	·	127*	·	·
CC(=O)c1ccc(N=Cc2c(O)n(-c3cc(Cl)ccc3N3CCOCC3)c(=O)c3ccccc23)cc1	-10	3	1	-3	52*	8
C=C1C(=O)[C@]23C[C@H]1CCC2[C@@]1(C)C(C[C@@H]3O)[C@](C)(C(=O)OC)CC[C@@H]1OC(C)=O (stereo partly drawn)	·	98*	·	·	·	·
CCC(=NCCc1ccccc1)C1=C(O)CCC1=O	3	9	-8	-9	-10	-8
SMILES	Gli-Sufu antag	Shn3 inh set2	697 NFkB inh	aSyn UTR inh	TAG inh	Jurkat NFkB inh
Cc1ccc(C(=O)Nc2nc(-c3ccccn3)cs2)s1	3	48	-83	·	3	0
CC(C)c1nnc(NC(=O)CCS(=O)(=O)c2nc(-c3cccs3)cc(C(F)(F)F)n2)s1	46	99*	-9	-54	-2	-3
CCOC(=O)C1CCN(C(=O)c2sc3nc(C)nc(N4CCC(C)CC4)c3c2C)CC1	13	88*	-7	22	·	-5
COc1ccccc1/C=N/NC(=O)c1ccc(NC(=O)c2cccc([N+](=O)[O-])c2)cc1	·	·	11	3	·	-15
COc1cc(/C=N/n2c(COc3ccccc3)n[nH]c2=S)cc(Br)c1O	8	2	6	17	·	2
CC1=Nc2ccccc2/C1=C/c1sc(=N)n(-c2nccs2)c1O	1	29	13	63*	·	0
Cc1[nH]c2ccccc2c1/C=N/Nc1ccccc1[N+](=O)[O-]	-7	-5	-11	-33	60*	-32
NNC(=O)c1[nH]c2ccc(Cl)cc2c1-c1ccccc1	0	6	10	77*	9	5
COc1ccc(CC(=O)Nc2ccccc2N2CCOCC2)cc1OC	1	-5	8	4	12	4
Cc1ccc(N2C(=O)CC(N3CCN(c4ccccn4)CC3)C2=O)cc1 (stereo not drawn)	-17	4	7	8	·	2
CC(C)NC(=O)c1ccccc1NC(=O)/C=C/c1cccc([N+](=O)[O-])c1	-1	-1	3	63*	·	13
O=C(Nc1ccccc1)Nc1cc(OCC(F)(F)F)cc(OCC(F)(F)F)c1	25	93*	·	74*	·	·
FC(F)(F)c1nc2ccccc2n2c(-c3ccc(Cl)cc3)nnc12	11	-2	-11	108*	37	34
O=S(=O)(Nc1cc(Sc2ncn[nH]2)c(O)c2ccccc12)c1ccccc1	-8	93*	-20	·	·	40
Cc1cccc(-n2nc(C(=O)c3ccco3)cc(-c3nc4ccccc4[nH]3)c2=N)c1	44	-5	-65	-19	·	-19
CC(C)c1nnc(NC(=O)c2c(O)c3cccc4c3n(c2=O)CCC4)s1	-15	1	-71	-11	-1	-8
CCC(=O)Nc1ccc(C(=O)Cn2ncc(Cl)c(Cl)c2=O)cc1	6	·	-26	-53	61*	-11
COc1ccc(C(C)NCCC(c2ccc(OC(C)C)cc2)c2ccccc2OC)cc1 (stereo not drawn)	3	69	-1	93*	·	14
CC(C)(C)c1ccc(C(=O)N/C(N)=N/c2nc3ccccc3o2)cc1	5	45	-24	-24	30	10
COc1ccc(/C=N/Nc2ncnc(Cl)c2N)cc1OC	-9	-17	13	-39	·	-1
COc1ccc(NC(=O)C(=O)N/N=C/c2cccnc2)c(OC)c1	3	-20	13	0	·	4
CCCCN(C)c1c(C)nc2ccc(C(=O)NCc3cccs3)cn12	·	16	·	·	-20	·
CC(C)COc1cccc(C(=O)Nc2cc(S(=O)(=O)N3CCOCC3)ccc2N2CCCC2)c1	-2	22	·	·	17	·
